Among the data in PubChem BioAssay are z-score and composite z-score values, retold here.

Assay [1] in a line: resazurin metabolic signal in HepG2 cells – cell-based, resazurin fluorescence, 24 h, PK04 Diversity Set, profiling panel (AID 1172). Further: test concentration not given here. Conditions: HepG2 viability, higher = more signal. For orientation: Resazurin is reduced to fluorescent resorufin, in cell work by metabolically active cells.
The nature of assay [2]: budding yeast growth changes without added modifier – OD600, strain BY4716, 24 h, basal condition, primary screen (AID 1173). To be noted: S. cerevisiae BY4716 growth, OD600, 24 h; higher = more signal, called active from +8 up or from −8 down.
The nature of assay [3]: viability profiling in MM1S myeloma cells – cell-based, resazurin fluorescence, basal, 24 h, PK04 Diversity Set, profiling panel (AID 1174).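 Further: MM1S multiple myeloma cell line; test concentration not given here.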 Conditions: higher = more signal, called active from +8 up or from −8 down.
The target of assay [4] is Dihydroorotate dehydrogenase (quinone), mitochondrial (Plasmodium falciparum (isolate 3D7)) (UniProt Q08210). Description: inhibition of P. falciparum DHODH – biochemical, C-terminal His tag, absorbance 600 nm, primary screen (AID 1175).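 Further: recombinant parasite enzyme with a five histidine tag at its C terminus; test concentration not given here.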 Conditions: PfDHODH enzyme, DCIP absorbance 600 nm; higher = more signal, called active from +8 up or from −8 down.
Chain of Dihydroorotate dehydrogenase (quinone), mitochondrial (Plasmodium falciparum (isolate 3D7)) (Q08210 whole entry, looked up): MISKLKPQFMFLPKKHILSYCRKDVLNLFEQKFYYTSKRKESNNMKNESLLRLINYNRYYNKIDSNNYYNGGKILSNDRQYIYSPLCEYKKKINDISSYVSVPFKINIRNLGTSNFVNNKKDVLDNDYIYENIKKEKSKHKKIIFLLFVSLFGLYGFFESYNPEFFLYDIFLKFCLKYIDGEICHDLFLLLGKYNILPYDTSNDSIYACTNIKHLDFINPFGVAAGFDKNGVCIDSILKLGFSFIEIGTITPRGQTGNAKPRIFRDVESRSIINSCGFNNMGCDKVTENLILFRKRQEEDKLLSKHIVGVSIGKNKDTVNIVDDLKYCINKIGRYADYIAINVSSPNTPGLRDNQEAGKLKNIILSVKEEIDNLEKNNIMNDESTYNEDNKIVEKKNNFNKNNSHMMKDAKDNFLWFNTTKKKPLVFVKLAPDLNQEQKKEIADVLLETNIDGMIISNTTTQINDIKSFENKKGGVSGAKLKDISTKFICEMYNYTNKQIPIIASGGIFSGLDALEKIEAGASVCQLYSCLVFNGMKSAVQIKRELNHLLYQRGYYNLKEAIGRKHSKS
Assay [5] is described as follows: inhibition of PAO1 biofilm formation – strain PAO1, LB-PBS medium, absorbance 600 nm, primary screen (AID 1176). Further: test concentration not given here. To be noted: P. aeruginosa PAO1 growth/biofilm, A600, 12 h; higher = more signal.
The nature of assay [6]: growth modulation of vineyard yeast isolate – strain RM11-1a, OD600, basal, 24 h, primary screen (AID 1177).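 Further: cultures grown under basal conditions with no added stressor; test concentration not given here.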 To be noted: S. cerevisiae RM11-1a growth, OD600, 24 h; higher = more signal, called active from +8 up or from −8 down.
A short description of assay [7]: growth of efflux-deficient E. coli DRC39 – strain DRC39, OD650, 24 h, E. coli filamentation inducers, primary screen (AID 1178).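 Further: growth measured as culture turbidity by optical density at 650 nm; test concentration not given here.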 Conditions: E. coli DRC39 acrAB, higher = more signal, called active from +8 up or from −8 down.
Assay [8] can be described thus: growth of efflux-deficient E. coli DRC39 – strain DRC39, OD650, 48 h, E. coli filamentation inducers, primary screen (AID 1179).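 Further: screen aims at cell division blockers that make cells filament.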 Conditions: E. coli DRC39 delta-acrAB growth, higher = more signal, called active from +8 up or from −8 down.
Assay [9] is described as follows: viability profiling in RPMI8226 myeloma cells – cell-based, resazurin fluorescence, basal, 24 h, PK04 Diversity Set, profiling panel (AID 1180).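 Further: RPMI8826 multiple myeloma cell line at 5000 cells per well; test concentration not given here.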 Conditions: higher = more signal.
Assay [10] addresses E3 ubiquitin-protein ligase XIAP (Homo sapiens) (UniProt P98170). Description: small molecules binding XIAP protein – biophysical, small-molecule microarray, fluorescence 635 nm, primary screen (AID 1181).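 Further: score merges 667 nm emission and signal to noise over triplicate slides.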 To be noted: higher = more signal.

Activity calls are given as the source filed them. Unless noted, how the calls were made is not given here.

Chain of E3 ubiquitin-protein ligase XIAP (Homo sapiens) (P98170 whole entry, looked up): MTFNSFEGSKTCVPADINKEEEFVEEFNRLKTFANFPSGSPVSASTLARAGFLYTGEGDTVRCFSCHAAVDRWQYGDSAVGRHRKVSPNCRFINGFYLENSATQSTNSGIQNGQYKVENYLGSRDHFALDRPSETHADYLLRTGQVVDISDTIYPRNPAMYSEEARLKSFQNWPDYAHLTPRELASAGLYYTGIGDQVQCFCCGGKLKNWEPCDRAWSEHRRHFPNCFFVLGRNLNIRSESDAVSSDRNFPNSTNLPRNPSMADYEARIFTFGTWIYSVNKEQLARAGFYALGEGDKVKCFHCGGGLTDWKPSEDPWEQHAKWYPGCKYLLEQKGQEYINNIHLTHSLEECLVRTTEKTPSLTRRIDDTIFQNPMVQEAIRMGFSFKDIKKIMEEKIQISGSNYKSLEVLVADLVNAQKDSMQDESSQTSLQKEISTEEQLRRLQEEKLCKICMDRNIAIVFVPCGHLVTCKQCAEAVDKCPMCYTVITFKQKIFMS

On to `COC(=O)[C@@]1(Cc2ccc(OC)cc2)[C@H]2c3cc(C(=O)N(C)C)n(Cc4cccc5ccccc45)c3C[C@H]2CN1C(=O)c1ccccc1`, for which the z-score in assay [1] is -1.75; in [2] it was 0.897 (inactive); in assay [3] it was -2.01 (inactive); in [5] it was 2.31 (inactive); in [6] it was 0.872 (inactive); in assay [7], -0.353 (inactive). Moreover, the z-score is -0.999 (inactive) in assay [8] and -2.66 in [9]. Further, the composite z-score in [4] was -3.49 (inactive); in assay [10], 0.101.

For `C=CCC(OC(C)=O)[C@@H]1[C@@H](N(Cc2ccc(-c3cccc(C(F)(F)F)c3)o2)C(=O)c2ccc(-c3ccccc3)cc2)c2cc(OCCCO)ccc2N1C(=O)c1ccc(-c2ccccc2)cc1` (stereo not given in full), the z-score in [1] was -0.645; in [2] it was 1.03 (inactive); in assay [3], 0.0516 (inactive); in assay [5] it was 0.268 (inactive); in [6], 0.609 (inactive); in assay [7], -0.386 (inactive). Moreover, the z-score was -0.487 (inactive) in [8] and 0.0033 in assay [9]. The composite z-score in [4] is 0.0524 (inactive); in assay [10], 0.0471.

Consider `CCCC=C(CCC)[C@@H](NS(=O)(=O)c1cccs1)c1ccc(C(=O)OC)cc1`, for which the z-score is -0.395 in [1]; 0.91 (inactive) in assay [2]; 1.18 (inactive) in assay [3]; 0.535 (inactive) in assay [5]; 1.59 (inactive) in [6]; 0.588 (inactive) in assay [7]. Moreover, the results for the z-score in assay [8] and in assay [9] were -0.424 (inactive) and -5.85, respectively. In addition, the figures for the composite z-score in assay [4] and in assay [10] were 0.335 (inactive) and 0.0248, respectively.

Regarding `O=C1c2ccccc2[C@](Cc2ccccc2I)(C(=O)NC2CC2)[C@H](c2ccc(CO)cc2)N1C1CCCCC1`, the z-score is -0.13 in [1]; 0.404 (inactive) in assay [2]; 0.516 (inactive) in assay [3]; 0.304 (inactive) in assay [5]; 2.64 (inactive) in assay [6]; -0.0781 (inactive) in [7]. For the same compound, the z-score in assay [8] was -0.585 (inactive); in [9], 0.549. The composite z-score in assay [4] is 1.06 (inactive); in [10] it was -0.0426.

For `COc1ccc(C(=O)Nc2ccc(CN3C(=O)[C@@]4(O[C@@H](CCn5cc([C@H](O)c6ccccc6)nn5)[C@H]([Si](C)(C)c5ccc(OC)cc5)[C@H]4C)c4ccccc43)cc2)cc1`, the z-score in assay [1] is -1.44; in assay [2] it was -0.91 (inactive); in assay [3] it was -3.18 (inactive); in assay [5], 1.04 (inactive); in assay [6], 1.57 (inactive); in [7], 0.245 (inactive). Further, the z-score is 0.195 (inactive) in [8] and -3.11 in assay [9]. In addition, the composite z-score in assay [4] is -0.441 (inactive); in [10], -0.16.

As to `COc1ccc(CCNC(=O)[C@@]2(Sc3ccc(C)cc3)CC(=O)N(C3CCCCC3)[C@@H]2c2ccc(CO)cc2I)cc1`, the z-score is 0.594 in assay [1]; 0.0658 (inactive) in assay [2]; 0.175 (inactive) in assay [3]; 1.34 (inactive) in [5]; -0.382 (inactive) in [6]; 0.258 (inactive) in assay [7]. For the same compound, the values for the z-score in [8] and in assay [9] were 0.238 (inactive) and -1.2, respectively. The composite z-score in [4] was 0.43 (inactive); in assay [10] it was -0.276.

As to `CCCCN1CC=CC23O[C@@H]4/C=C\CCC(C)OC(=O)C4[C@H]2C(=O)N(CCCCCO)[C@@H]3C1=O` (stereo not given in full), the z-score in [1] was 0.389; in [2], 0.0305 (inactive); in assay [3], 0.96 (inactive); in assay [5], 0.646 (inactive); in assay [6], -0.0125 (inactive); in [7], 0.511 (inactive). Also, the z-score in [8] is 0.35 (inactive); in assay [9] it was 0.05. Also, the figures for the composite z-score in [4] and in assay [10] were 0.18 (inactive) and -0.0436, respectively.

For the compound `C=C(CCCC)C(=O)CC[C@H](OC(C)=O)c1cccc(OCCO)c1`, the z-score in assay [1] was 0.0379; in [2], -1.43 (inactive); in [3], -0.602 (inactive); in assay [5], -0.387 (inactive); in [6], -0.561 (inactive); in assay [7] it was -0.878 (inactive). For the same compound, the figures for the z-score in [8] and in [9] were -0.873 (inactive) and -0.482, respectively. In addition, the composite z-score in assay [4] is -1.08 (inactive); in assay [10], -0.0746.

As to `COCCCN1C(=O)[C@@]2(Cc3ccccc31)c1ccccc1C(=O)N(Cc1ccccc1C(F)(F)F)[C@H]2c1ccc(CO)cc1`, the z-score in assay [1] was 0.0531; in assay [2] it was 0.947 (inactive); in assay [3], -0.0554 (inactive); in [5], 4.64 (inactive); in assay [6] it was -0.305 (inactive); in assay [7], 0.0576 (inactive). Also, the z-score in assay [8] was -0.297 (inactive); in assay [9], 0.0241. In addition, the figures for the composite z-score in assay [4] and in assay [10] were -20.2 (active) and -0.0373, respectively.

On to `O=C1c2ccccc2[C@@]2(Cc3ccccc3N(CCN3CCOCC3)C2=O)[C@H](c2ccc(CO)cc2)N1Cc1ccccc1`, for which the z-score is -0.864 in assay [1]; -0.187 (inactive) in assay [2]; 0.757 (inactive) in assay [3]; 0.168 (inactive) in assay [5]; 0.167 (inactive) in assay [6]; 0.839 (inactive) in [7]. Moreover, the z-score in [8] is 1.61 (inactive); in assay [9], 0.386. The composite z-score in [4] was -4.94 (inactive); in assay [10] it was -0.278.

Turning to `O=C1NC(=O)C2C1C=CC(C(O)Cc1ccccc1)N2Nc1ccc(Cl)cc1Cl` (stereo not given), the z-score in assay [1] is -0.985; in assay [2], -7.58 (inactive); in [3], -1.56 (inactive); in assay [5], 0.53 (inactive); in assay [6] it was 0.181 (inactive); in assay [7] it was -0.655 (inactive). Besides, the z-score in assay [8] is -0.603 (inactive); in assay [9], -1.04. For the same compound, the composite z-score in assay [4] is -0.276 (inactive); in assay [10] it was 0.13.

As for `Cc1ccc(S[C@]2(C(=O)NC(C)C)CC(=O)N(Cc3ccccc3Cl)[C@@H]2c2ccc(CO)cc2I)cc1`, the z-score in [1] is 0.36; in assay [2] it was -3.93 (inactive); in assay [3], -2.83 (inactive); in [5] it was 0.723 (inactive); in assay [6] it was -1.89 (inactive); in assay [7] it was 0.0051 (inactive). Besides, the z-score was -0.465 (inactive) in [8] and -2.24 in assay [9]. In addition, the composite z-score was -0.766 (inactive) in assay [4] and -0.074 in [10].

Regarding `C=CCNC(=O)[C@H]1[C@@H]2C(=O)O[C@@H](c3ccccc3)[C@@H](c3ccccc3)N2[C@@H](c2ccc(OCCO)cc2)[C@]12C(=O)N(C(=O)OCCOC)c1ccccc12`, the z-score in [1] is -0.732; in [2], 1.41 (inactive); in [3], -0.738 (inactive); in assay [5], 1.11 (inactive); in [6], 2.32 (inactive); in [7] it was -0.595 (inactive). Also, the z-score in assay [8] was -1.27 (inactive); in [9] it was -0.0749. The composite z-score is 1.17 (inactive) in [4] and -0.0969 in assay [10].
